Laboratory results from PubChem BioAssay AID1949 (Southern Research Institute, 2009).
Screen size: about 100,000 compounds; about 1,600 (1.6%) were called active. Another 3% or so got no clear call; they are omitted. A selection follows. A number with no mark means an inactive call. How the calls were made is not given here.

Assay: Confirmatory growth inhibition assay against Mycobacterium tuberculosis H37Rv, potency (AID 1949);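 on inhibition: bacteria grown 7 days with compound before Alamar blue readout; 0% = untreated bacteria wells and 100% = bacteria with saturating antibiotic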
Conditions: M. tuberculosis H37Rv growth inhibition; stronger effect = higher value, concentration not given here
With `CN(c1cccc(NC(=O)c2ccccc2N(Cc2ccccc2)S(=O)(=O)c2ccccc2)c1)S(C)(=O)=O` the inhibition was “inactive”.
Compound `Cc1ccc(F)cc1NC(=O)CSc1ccc(Br)cc1` has an inhibition of 36%.
With `O=C(Oc1ccc2c3c(c(=O)oc2c1)CCC3)c1cccc(Cl)c1` the inhibition was “inactive”.
For `Cc1ccc(-c2csc(NC(=O)CSc3ccc(Br)cc3)n2)cc1`, the inhibition was “inactive”.
In the case of `C=CCOc1ccc(C2C(C(=O)c3cccs3)=C(O)C(=O)N2CCN(CC)CC)cc1OC` (stereo not drawn), the inhibition is reported as “inactive”.
In the case of `CC(=O)C(C)n1c(=O)oc2ccc(Cl)cc21` (stereo not drawn), the inhibition is reported as 0.0633%.
With `Cc1cccc2c1N(C)C(=O)C2(O)CC(=O)c1ccco1` (stereo not drawn) the inhibition was “inactive”.
For `Cc1ccc(NC(=O)COc2ccc3c(C)c(Cc4ccccc4)c(=O)oc3c2C)cc1`, the inhibition was “inactive”.
For `CCCCOc1ccc(C2C(C(=O)c3ccco3)=C(O)C(=O)N2CCOC)cc1OC` (stereo not drawn), the inhibition was “inactive”.
Compound `CCC(C)n1[nH]c(=O)c2c1NC(=O)CSC2c1ccc(Cl)cc1Cl` (stereo not drawn) has an inhibition of 2.1%.
With `Cc1ccc(S(=O)(=O)N(C)CC(=O)NCCCc2ccccc2)cc1` the inhibition was “inactive”.
With `Cc1ccc(OCCCCCNCCO)cc1C` the inhibition was “inactive”.
With `CC(=O)Nc1ccc(S(=O)(=O)Nc2ccc(Cc3ccncc3)cc2)cc1` the inhibition was “inactive”.
With `COc1cc(OC)cc(C(=O)Nc2ccc(C(F)(F)F)cc2)c1` the inhibition was “inactive”.
In the case of `CSc1cccc(NC(=O)CCSc2ccc(Cl)cc2)c1`, the inhibition is reported as “inactive”.
For `N#Cc1ccc(Oc2ccc(NC(=O)C3CC=CCC3C(=O)O)cc2)cc1` (stereo not drawn), the inhibition was “inactive”.
For `CN(C(=O)CN1C(=O)c2ccccc2C1=O)C1CCCCC1`, the inhibition was “inactive”.
For `COc1ccc(OCCN(C)Cc2ccccc2)cc1`, the inhibition was “inactive”.
For `Cc1cc(S(=O)(=O)N2CCOCC2)ccc1F`, the inhibition was “inactive”.
`COc1ccc(Cl)cc1S(=O)(=O)Nc1ccccc1C` showed an inhibition of 4.41%.
For `CCN(CC)C(=O)c1ccc(NC(=O)c2ccccc2I)cc1`, the inhibition was “inactive”.
In the case of `Cc1cc(=O)oc2cc(Oc3nnnn3-c3ccccc3)ccc12`, the inhibition is reported as “inactive”.
For `CCOc1ccc(NC(=O)Nc2ccc(C)cc2Br)cc1`, the inhibition was “inactive”.
